Test results as given in the supplement of paper PMC10849652.
The full data set covers some 7,900 targets. This sample favours those with a hit. About 0.6% of all pairs of compound and target were hits.

Key:
Experiment in all cases: log2 fold change, soluble protein after heating vs DMSO (PISA); higher = thermal stabilisation; K562 cells, 10 uM, 30 min; active = over 0.2 and 3.5 SD of the protein, either way, in both replicates (recomputed)
[1] = compound: C1COCCN1CCN2C3=CC=CC=C3N=C2NC(=O)C4=CC(=CC=C4)[N+](=O)[O-] [IRAK-1-4 Inhibitor I]
In short: (§1)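 K562 cells at 2×10^6 cells/mL were treated for 30 min with 10 μM compound, and aliquots were heated for 3 min over 48°C-58°C before pooling. Extraction used PBS with 0.5% NP-40 at 4°C, and soluble protein was the supernatant after 21,000xg for 90 min, measured by TMTpro 16plex LC-MS/MS with channel sums equalised. Thermal stability values, relative to control samples and from duplicates, are log2 fold changes.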

[2] = compound: C=CC(=O)N1CCC[C@@H](n2nc(-c3ccc(Oc4ccccc4)cc3)c3c(N)ncnc32)C1 [ibrutinib]
In short: as §1

[3] = compound: CC(=O)c1cnc2ccc(-c3cc(Cl)c(O)c(Cl)c3)nc2c1N[C@H]1CC[C@H](CN(C)C)CC1
In short: as §1

[4] = compound: CC(C)(C)Cn1c(N)nc2ccc(-c3[nH]c(C(C)(C)C)nc3-c3ccc(F)cc3)nc21 [ralimetinib]
In short: as §1

[5] = compound: CC(C)(O)CC(=O)NCCn1ccc2ncnc(Nc3ccc(Oc4cccc(C(F)(F)F)c4)c(Cl)c3)c21
In short: as §1

[6] = compound: CC(C)C1=C2N=C(C=C(N2N=C1)NCC3=CC=CC=C3)NCCCCCCN
In short: as §1

[7] = compound: CC(C)C[C@@H](C=O)NC(=O)[C@H](CC(C)C)NC(=O)[C@H](CC(C)C)NC(=O)OCc1ccccc1
In short: as §1

[8] = compound: CC(C)N(C[C@H]1O[C@@H](n2cnc3c(N)ncnc32)[C@H](O)[C@@H]1O)[C@H]1C[C@@H](CCc2nc3cc(C(C)(C)C)ccc3[nH]2)C1 [pinometostat]
In short: as §1

[9] = compound: CC1=C(C(CC(=O)N1)C2=CC=C(C=C2)C(F)(F)F)C(=O)NC3=C(C=C4C(=C3)C=NN4)F
In short: as §1

[10] = compound: CC1=C(C2=C(C=C1)C(=O)C3=CC=CC=C3N2CCCN)C
In short: as §1

[11] = compound: CC1=C(C=C(C=C1)NC(=O)C2=CC(=CC=C2)C(C)(C)C#N)NC3=CC4=C(C=C3)N=CN(C4=O)C
In short: as §1

[12] = compound: CC1=C(C=C(C=C1)NC(=O)C2=CC(=CC=C2)N(C)C)NC(=O)C3=CC=C(C=C3)O
In short: as §1

[13] = compound: CC1=CC=C(C=C1)SC2=C3C=C(SC3=CN=C2)C(=O)N
In short: as §1

[14] = compound: CC1=NC(=CC=C1)C2=C(N=C(N2)C(C)(C)C)C3=CC4=NC=CN=C4C=C3
In short: as §1

[15] = compound: CCCCN(Cc1ccc(C(=O)NO)cc1)C(=O)Nc1ccccc1 [Nexturastat A]
In short: as §1

[16] = compound: CCCS(=O)(=O)Nc1ccc(F)c(C(=O)c2c[nH]c3ncc(-c4ccc(Cl)cc4)cc23)c1F [vemurafenib]
In short: as §1

[17] = compound: CCCS(=O)(=O)Nc1ccc(F)c(C(=O)c2c[nH]c3ncc(Cl)cc23)c1F
In short: as §1

[18] = compound: CCCc1cc(C)[nH]c(=O)c1CNC(=O)c1cc(-c2ccnc(N3CCN(C)CC3)c2)cc2c1cnn2C(C)C
In short: as §1

[19] = compound: CCN(CC)Cc1ccc2cc(COC(=O)Nc3ccc(C(=O)NO)cc3)ccc2c1 [givinostat]
In short: as §1

[20] = compound: CCN(CCCOc1ccc2c(Nc3cc(CC(=O)Nc4cccc(F)c4)[nH]n3)ncnc2c1)CCOP(=O)(O)O [barasertib]
In short: as §1

Measured: log2 fold change

RSRC2 (UniProt Q7L4I2)
UniProt Q7L4I2, sequence (Q7L4I2 whole entry, looked up): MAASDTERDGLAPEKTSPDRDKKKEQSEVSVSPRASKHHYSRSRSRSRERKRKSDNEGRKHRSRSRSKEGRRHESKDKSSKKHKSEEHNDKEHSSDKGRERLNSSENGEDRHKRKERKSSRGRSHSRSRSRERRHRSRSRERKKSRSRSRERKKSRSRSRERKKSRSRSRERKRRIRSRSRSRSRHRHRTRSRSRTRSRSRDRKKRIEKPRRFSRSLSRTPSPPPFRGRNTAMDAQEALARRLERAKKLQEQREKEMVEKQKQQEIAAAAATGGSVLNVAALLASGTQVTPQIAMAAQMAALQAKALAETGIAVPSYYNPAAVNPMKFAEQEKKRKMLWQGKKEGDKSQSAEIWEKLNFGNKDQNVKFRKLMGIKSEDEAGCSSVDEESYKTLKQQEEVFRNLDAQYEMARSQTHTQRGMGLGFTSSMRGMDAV
inactive: [1] 0.03 | [2] -0.035 | [4] 0.012 | [5] -0.033 | [6] -0.013 | [7] -0.026 | [8] -0.019 | [9] 0.028 | [10] 0.016 | [11] -0.048 | [12] 0.04 | [13] -0.058 | [14] 0 | [15] 0.015 | [16] 0.007 | [17] 0.003 | [18] -0.063 | [19] -0.013 | [20] 0.01
active: [3] -0.284

RPS25 (UniProt P62851)
inactive: [1] -0.08 | [2] 0.01 | [3] 0.069 | [4] 0.073 | [5] 0.033 | [6] -0.028 | [7] 0.054 | [8] 0.184 | [9] 0.006 | [11] 0.009 | [12] 0 | [13] -0.03 | [14] 0 | [15] 0.11 | [16] -0.08 | [17] -0.102 | [18] 0.06 | [19] 0.042 | [20] -0.075
active: [10] -0.533

RPS3A (UniProt P61247)
active: [10] -0.565
inactive: [1] -0.133 | [2] 0.028 | [3] 0.072 | [4] 0.053 | [5] 0.069 | [6] -0.071 | [7] 0.059 | [8] 0.108 | [9] 0.03 | [11] 0.011 | [12] 0.009 | [13] -0.081 | [14] -0.036 | [15] 0.069 | [16] -0.104 | [17] -0.095 | [18] 0.071 | [19] -0.033 | [20] -0.109

SERINC3 (UniProt Q13530)
UniProt Q13530, sequence (Q13530 whole entry, looked up): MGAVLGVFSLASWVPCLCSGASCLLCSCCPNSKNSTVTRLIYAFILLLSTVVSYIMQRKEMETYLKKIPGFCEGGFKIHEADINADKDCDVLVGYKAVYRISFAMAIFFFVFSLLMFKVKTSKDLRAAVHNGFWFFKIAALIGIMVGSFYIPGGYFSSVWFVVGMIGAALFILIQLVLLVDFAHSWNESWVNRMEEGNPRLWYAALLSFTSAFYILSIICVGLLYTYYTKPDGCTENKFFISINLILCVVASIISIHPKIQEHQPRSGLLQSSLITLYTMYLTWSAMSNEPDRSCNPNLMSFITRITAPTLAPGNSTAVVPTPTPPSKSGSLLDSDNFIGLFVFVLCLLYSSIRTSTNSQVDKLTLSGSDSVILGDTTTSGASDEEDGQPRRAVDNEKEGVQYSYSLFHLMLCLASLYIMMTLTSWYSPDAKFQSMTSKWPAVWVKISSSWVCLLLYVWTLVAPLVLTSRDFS
active: [6] -0.399 | [18] -0.414
inactive: [1] -0.006 | [2] -0.01 | [3] -0.027 | [4] -0.14 | [5] -0.304 | [7] 0.17 | [8] -0.01 | [9] 0 | [10] -0.039 | [11] -0.136 | [12] -0.001 | [13] 0.009 | [14] 0.054 | [15] 0.011 | [16] 0.083 | [17] 0.002 | [19] 0.064 | [20] 0.038

RHOA (UniProt P61586)
UniProt P61586, sequence (P61586 whole entry, looked up): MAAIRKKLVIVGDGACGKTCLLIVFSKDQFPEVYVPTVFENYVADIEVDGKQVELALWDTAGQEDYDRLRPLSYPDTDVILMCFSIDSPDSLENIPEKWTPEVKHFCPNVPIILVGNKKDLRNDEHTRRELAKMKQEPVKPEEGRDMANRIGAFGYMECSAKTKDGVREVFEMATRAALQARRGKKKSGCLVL
inactive: [1] 0.108 | [2] -0.015 | [3] 0.047 | [4] 0.251 | [5] -0.034 | [6] 0.063 | [7] -0.07 | [8] -0.023 | [9] 0.002 | [10] -0.007 | [11] 0.015 | [12] -0.073 | [13] 0.047 | [14] 0.061 | [15] 0.039 | [16] -0.042 | [17] 0.074 | [18] 0.145 | [19] -0.032 | [20] 0.026

RCN3 (UniProt Q96D15)
UniProt Q96D15, sequence (Q96D15 whole entry, looked up): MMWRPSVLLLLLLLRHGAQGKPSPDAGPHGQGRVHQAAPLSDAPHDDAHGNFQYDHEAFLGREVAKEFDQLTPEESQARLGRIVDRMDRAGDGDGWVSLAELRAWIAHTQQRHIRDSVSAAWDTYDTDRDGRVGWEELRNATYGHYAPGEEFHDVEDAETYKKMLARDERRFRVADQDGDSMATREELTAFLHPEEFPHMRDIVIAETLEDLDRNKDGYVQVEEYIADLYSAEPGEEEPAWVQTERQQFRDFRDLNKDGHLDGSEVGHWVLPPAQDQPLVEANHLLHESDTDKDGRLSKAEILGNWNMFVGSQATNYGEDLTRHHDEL
inactive: [1] 0.131 | [2] 0.075 | [3] -0.048 | [4] -0.013 | [5] 0.013 | [6] 0.047 | [7] 0.026 | [8] -0.035 | [9] 0.05 | [10] -0.031 | [11] -0.055 | [12] 0.029 | [13] -0.028 | [14] -0.073 | [15] 0.077 | [16] -0.003 | [17] -0.053 | [18] -0.145 | [19] -0.023 | [20] -0.011

ROCK1 (UniProt Q13464)
active: [9] 0.249
inactive: [1] -0.019 | [2] 0.013 | [3] 0.015 | [4] 0.031 | [5] -0.079 | [6] -0.026 | [7] 0.012 | [8] 0.027 | [10] -0.013 | [11] 0.003 | [12] -0.073 | [13] -0.016 | [14] -0.037 | [15] 0.093 | [16] 0.052 | [17] 0.036 | [18] -0.019 | [19] 0.031 | [20] 0.021

RBM25 (UniProt P49756)
UniProt P49756, sequence (P49756 whole entry, looked up): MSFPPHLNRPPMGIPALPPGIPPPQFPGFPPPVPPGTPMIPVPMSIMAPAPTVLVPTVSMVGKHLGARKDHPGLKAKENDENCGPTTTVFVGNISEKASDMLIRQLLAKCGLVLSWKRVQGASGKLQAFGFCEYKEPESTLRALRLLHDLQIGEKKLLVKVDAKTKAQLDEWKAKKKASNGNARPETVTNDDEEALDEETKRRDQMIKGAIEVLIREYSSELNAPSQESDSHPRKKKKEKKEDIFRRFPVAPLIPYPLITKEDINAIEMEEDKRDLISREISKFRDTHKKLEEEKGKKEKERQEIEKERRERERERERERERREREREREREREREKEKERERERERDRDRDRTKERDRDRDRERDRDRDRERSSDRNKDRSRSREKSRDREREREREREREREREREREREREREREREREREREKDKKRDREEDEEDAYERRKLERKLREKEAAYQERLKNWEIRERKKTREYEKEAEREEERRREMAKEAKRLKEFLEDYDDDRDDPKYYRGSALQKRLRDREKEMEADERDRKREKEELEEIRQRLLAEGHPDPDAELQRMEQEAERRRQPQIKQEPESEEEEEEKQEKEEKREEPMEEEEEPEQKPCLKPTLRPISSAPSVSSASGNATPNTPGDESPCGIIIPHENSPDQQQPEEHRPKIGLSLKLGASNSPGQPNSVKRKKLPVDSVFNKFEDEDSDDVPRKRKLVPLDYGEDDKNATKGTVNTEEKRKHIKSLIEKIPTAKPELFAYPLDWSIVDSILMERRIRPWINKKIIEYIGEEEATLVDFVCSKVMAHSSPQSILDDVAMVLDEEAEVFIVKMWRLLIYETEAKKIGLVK
inactive: [1] 0.031 | [2] 0.01 | [3] -0.032 | [4] 0.102 | [5] -0.044 | [6] 0.026 | [7] 0.057 | [8] -0.039 | [9] -0.001 | [10] 0.042 | [11] -0.032 | [12] 0.017 | [13] -0.007 | [14] -0.074 | [15] 0.02 | [16] 0.019 | [17] 0 | [18] -0.093 | [19] 0.202 | [20] 0.035

RTN4IP1 (UniProt Q8WWV3)
UniProt Q8WWV3, sequence (Q8WWV3 whole entry, looked up): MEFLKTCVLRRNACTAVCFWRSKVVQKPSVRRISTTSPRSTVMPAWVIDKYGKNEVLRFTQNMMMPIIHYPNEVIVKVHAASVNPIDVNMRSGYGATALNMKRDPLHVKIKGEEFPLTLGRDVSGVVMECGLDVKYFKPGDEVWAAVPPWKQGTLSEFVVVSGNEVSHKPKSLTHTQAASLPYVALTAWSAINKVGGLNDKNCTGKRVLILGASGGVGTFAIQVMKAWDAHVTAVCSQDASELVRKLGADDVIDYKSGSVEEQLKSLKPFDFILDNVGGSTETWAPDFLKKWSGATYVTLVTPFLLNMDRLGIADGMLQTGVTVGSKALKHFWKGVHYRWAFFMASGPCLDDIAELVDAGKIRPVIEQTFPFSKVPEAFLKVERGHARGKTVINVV
inactive: [1] -0.036 | [2] 0.214 | [3] -0.326 | [4] 0.034 | [5] -0.046 | [6] 0.063 | [7] -0.009 | [8] 0.02 | [9] -0.039 | [10] 0.14 | [11] 0.253 | [12] -0.033 | [13] 0.294 | [14] 0.119 | [15] -0.061 | [16] 0.034 | [17] -0.041 | [18] -0.218 | [19] -0.081 | [20] 0.031

RAD50 isoform 2 (UniProt Q92878)
inactive: [1] -0.005 | [2] -0.004 | [3] -0.099 | [4] -0.03 | [5] -0.003 | [6] -0.002 | [7] -0.014 | [8] -0.013 | [9] -0.008 | [10] 0.006 | [11] 0 | [12] -0.024 | [13] 0.004 | [14] 0.009 | [15] -0.005 | [16] 0.027 | [17] 0.038 | [18] 0.014 | [19] 0.026 | [20] 0.033

SIRT2 (UniProt Q8IXJ6)
UniProt Q8IXJ6, sequence (Q8IXJ6 whole entry, looked up): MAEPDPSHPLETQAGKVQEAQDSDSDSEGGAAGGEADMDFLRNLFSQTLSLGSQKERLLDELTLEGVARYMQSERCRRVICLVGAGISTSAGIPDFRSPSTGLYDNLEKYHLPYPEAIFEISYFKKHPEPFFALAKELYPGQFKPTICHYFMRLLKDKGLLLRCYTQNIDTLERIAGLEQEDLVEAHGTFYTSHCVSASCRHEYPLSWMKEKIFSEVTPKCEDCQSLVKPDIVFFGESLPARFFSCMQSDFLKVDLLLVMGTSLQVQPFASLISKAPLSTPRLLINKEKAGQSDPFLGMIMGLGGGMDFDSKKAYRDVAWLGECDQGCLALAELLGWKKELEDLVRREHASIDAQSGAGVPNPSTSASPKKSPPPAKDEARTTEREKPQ
inactive: [1] 0.047 | [2] -0.003 | [3] -0.003 | [4] -0.023 | [5] 0.041 | [6] -0.033 | [7] 0.028 | [8] -0.002 | [9] -0.075 | [10] -0.022 | [11] 0.014 | [12] -0.051 | [13] -0.016 | [14] 0.027 | [15] 0.004 | [16] 0.012 | [17] -0.022 | [18] -0.002 | [19] 0.004 | [20] 0.015

RB1 (UniProt P06400)
UniProt P06400, sequence (P06400 whole entry, looked up): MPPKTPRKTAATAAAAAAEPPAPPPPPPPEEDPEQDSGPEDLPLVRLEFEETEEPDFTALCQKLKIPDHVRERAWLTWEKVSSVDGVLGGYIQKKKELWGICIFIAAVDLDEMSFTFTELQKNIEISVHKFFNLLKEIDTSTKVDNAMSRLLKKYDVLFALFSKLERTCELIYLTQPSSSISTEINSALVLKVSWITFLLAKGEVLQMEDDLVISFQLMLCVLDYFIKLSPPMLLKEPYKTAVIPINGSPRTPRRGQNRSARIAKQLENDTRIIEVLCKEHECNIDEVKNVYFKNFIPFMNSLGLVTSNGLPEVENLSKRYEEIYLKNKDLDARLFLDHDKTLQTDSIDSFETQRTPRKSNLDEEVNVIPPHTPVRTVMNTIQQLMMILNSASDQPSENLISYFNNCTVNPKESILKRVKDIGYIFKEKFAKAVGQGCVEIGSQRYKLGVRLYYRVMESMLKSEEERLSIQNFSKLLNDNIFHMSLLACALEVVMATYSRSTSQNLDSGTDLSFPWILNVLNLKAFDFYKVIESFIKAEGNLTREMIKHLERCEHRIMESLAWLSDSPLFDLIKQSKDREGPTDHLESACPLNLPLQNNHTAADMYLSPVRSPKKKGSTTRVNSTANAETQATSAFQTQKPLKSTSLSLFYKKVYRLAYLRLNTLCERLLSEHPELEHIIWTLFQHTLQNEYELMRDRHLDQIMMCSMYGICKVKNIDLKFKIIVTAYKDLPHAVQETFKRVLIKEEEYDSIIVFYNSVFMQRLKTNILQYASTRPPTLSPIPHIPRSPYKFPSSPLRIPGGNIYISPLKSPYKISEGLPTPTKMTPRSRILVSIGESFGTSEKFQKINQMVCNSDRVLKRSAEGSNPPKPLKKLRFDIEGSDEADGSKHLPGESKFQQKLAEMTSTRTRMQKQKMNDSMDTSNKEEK
active: [3] -0.761 | [6] -0.386
inactive: [1] 0.015 | [2] 0.025 | [4] -0.06 | [5] -0.054 | [7] 0.032 | [8] -0.006 | [9] -0.007 | [10] -0.035 | [11] 0.016 | [12] -0.011 | [13] 0.034 | [14] 0.003 | [15] -0.1 | [16] -0.01 | [17] -0.008 | [18] -0.026 | [19] -0.02 | [20] -0.004

RPS2 (UniProt P15880)
inactive: [1] -0.101 | [2] 0.042 | [3] 0.085 | [4] 0.055 | [5] 0.019 | [6] -0.004 | [7] 0.061 | [8] 0.222 | [9] 0.032 | [11] 0.006 | [12] 0.009 | [13] -0.075 | [14] -0.036 | [15] 0.192 | [16] -0.116 | [17] -0.099 | [18] 0.084 | [19] -0.011 | [20] -0.095
active: [10] -0.682

SELENOH (UniProt Q8IZQ5)
UniProt Q8IZQ5, sequence (Q8IZQ5 whole entry, looked up): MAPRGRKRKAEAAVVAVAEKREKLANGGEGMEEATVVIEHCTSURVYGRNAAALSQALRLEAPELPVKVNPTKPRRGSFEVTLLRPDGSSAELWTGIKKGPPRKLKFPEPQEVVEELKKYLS
inactive: [1] -0.018 | [2] -0.039 | [3] 0.13 | [4] 0.086 | [5] -0.017 | [6] 0.059 | [7] -0.012 | [8] -0.012 | [9] -0.052 | [10] 0.057 | [11] 0.09 | [12] -0.011 | [13] 0.023 | [14] -0.035 | [15] 0.089 | [16] 0.042 | [17] 0.007 | [18] 0.075 | [19] 0.024 | [20] -0.031

RPS13 (UniProt P62277)
active: [10] -0.759
inactive: [1] -0.096 | [2] 0.035 | [3] 0.103 | [4] 0.13 | [5] 0.071 | [6] -0.031 | [7] 0.137 | [8] 0.345 | [9] 0.035 | [11] 0.006 | [12] 0.022 | [13] -0.044 | [14] -0.057 | [15] 0.119 | [16] -0.144 | [17] -0.09 | [18] 0.091 | [19] 0.045 | [20] -0.101

RDH10 (UniProt Q8IZV5)
UniProt Q8IZV5, sequence (Q8IZV5 whole entry, looked up): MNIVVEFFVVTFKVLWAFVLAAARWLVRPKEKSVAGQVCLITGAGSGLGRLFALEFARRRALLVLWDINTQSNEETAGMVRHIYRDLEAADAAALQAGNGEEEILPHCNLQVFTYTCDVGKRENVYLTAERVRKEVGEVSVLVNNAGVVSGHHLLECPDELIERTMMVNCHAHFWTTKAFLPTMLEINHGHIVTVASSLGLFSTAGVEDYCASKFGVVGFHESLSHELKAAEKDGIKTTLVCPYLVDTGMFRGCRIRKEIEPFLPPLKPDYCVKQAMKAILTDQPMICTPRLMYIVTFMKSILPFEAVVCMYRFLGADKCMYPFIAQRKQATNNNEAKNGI
inactive: [1] 0.076 | [2] 0.159 | [3] -0.07 | [4] 0.008 | [5] 0.075 | [6] 0.069 | [7] -0.043 | [8] -0.018 | [9] 0.007 | [10] 0.007 | [11] 0.004 | [12] -0.034 | [13] 0.047 | [14] -0.055 | [15] -0.107 | [16] -0.016 | [17] -0.058 | [18] -0.043 | [19] -0.091 | [20] 0.011
